The results in this text go back to PubChem BioAssay.

The structures appear in SMILES notation. Inconclusive results are not listed. Active and inactive are the calls of the source.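 The calls were made as follows, unless noted: active = response below a set limit, under 55% cells CD8-positive and vesicle-bound, and CD8 cells' 90th-percentile brightness under 279; inactive = the rest.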

A short description of experiment [1]: yeast TOR pathway RPL19A-GFP modulators, primary screen, cell-based, S. cerevisiae, multiplex flow cytometry (AID 1862; in the data active = percent of DMSO control GFP below about 86%;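 also: lower values mimic rapamycin by blocking the RPL19A rise seen in DMSO cells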). Conditions: S. cerevisiae RPL19A-GFP strain, flow cytometry fluorescence, 3 h; at 10 µM; stronger effect = lower value.
Experiment [2] can be described thus: modulators of MEP2-GFP levels in yeast, primary screen, S. cerevisiae, multiplex flow cytometry (AID 1867;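 active = GFP response, as percent of the DMSO control, above the screen-wide mean plus 3 SD, about 139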;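 also: median GFP channel fluorescence of barcode-gated MEP2-GFP cells measured by flow cytometry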). Conditions: S. cerevisiae MEP2-GFP strain, 3 h, at 10 µM, stronger effect = higher value, 100% means same as DMSO wells. For orientation: In flow cytometry, cells or beads pass a laser one at a time.
Experiment [3] can be described thus: modulators of CIT2-GFP expression in yeast, primary screen, S. cerevisiae, GFP fusion, multiplex flow cytometry (AID 1870;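 active = percent response above a set limit, the screen-wide mean plus 3 SD, cut at about 130% in these data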;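 also: barcoded CIT2-GFP strain pooled with four other GFP strains with rapamycin as positive control; median GFP fluorescence per well over plate mean of DMSO wells so 100% = DMSO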). Conditions: 3 h, at 10 µM, stronger effect = higher value.
Experiment [4] is described as follows: modulators of LAP4-GFP expression in yeast, primary screen, S. cerevisiae, multiplex flow cytometry (AID 1873;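 active = GFP signal, as percent of the solvent control, above the screen mean plus 3 SD, about 149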). Conditions: 3 h, at 10 µM, stronger effect = higher value.
Experiment [5] in a line: modulators of AGP1-GFP expression in yeast TOR pathway, primary screen, cell-based, multiplex flow cytometry, S. cerevisiae (AID 1887;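 active = GFP signal above the screen-wide mean plus 3 SD, that is over about 124.5% of the solvent control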;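 also: AGP1-GFP fusion strain of S. cerevisiae within a five-strain barcoded multiplex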). Conditions: 3 h, at 10 µM, stronger effect = higher value.
The nature of experiment [6]: inhibitors of CD8+ T cell-vesicle binding, pilot screen, LFA-1/ICAM-1 modulator project, MLPCN validation set, flow cytometry (AID 2523).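 As to vesicle binding response: mean PE anti-B7-1 fluorescence of CD8+ cells relative to row control; 100% = QL9-loaded vesicles with DMSO vehicle in the same plate row.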 Conditions: 2C mouse CD8+ T cells, at 7 µM, stronger effect = lower value; double positive events: measured here: CD8+/vesicle+ event percentage.
In experiment [7] the target is Integrin beta-1 (Homo sapiens) + Integrin alpha-4 (Homo sapiens) (UniProt P13612+P05556). The experiment is described as follows: inhibition of HUTS-21 binding to VLA-4, pilot screen, VLA-4 allosteric modulator project, U937 cells, HUTS-21 mAb, flow cytometry, validation set (AID 2674;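 active = inhibition above 50%, about 3 SD of the validation set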;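 also: antibody binding induced by the VLA-4 ligand LDV present at three times its Kd; 0% = LDV ligand with antibody and no compound and 100% = antibody without LDV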). Conditions: HUTS-21 LIBS mAb binding, at 6.7 µM, stronger effect = higher value, binding induced by LDV ligand.
Integrin beta-1 (Homo sapiens) + Integrin alpha-4 (Homo sapiens), sequence (P05556 whole entry, looked up): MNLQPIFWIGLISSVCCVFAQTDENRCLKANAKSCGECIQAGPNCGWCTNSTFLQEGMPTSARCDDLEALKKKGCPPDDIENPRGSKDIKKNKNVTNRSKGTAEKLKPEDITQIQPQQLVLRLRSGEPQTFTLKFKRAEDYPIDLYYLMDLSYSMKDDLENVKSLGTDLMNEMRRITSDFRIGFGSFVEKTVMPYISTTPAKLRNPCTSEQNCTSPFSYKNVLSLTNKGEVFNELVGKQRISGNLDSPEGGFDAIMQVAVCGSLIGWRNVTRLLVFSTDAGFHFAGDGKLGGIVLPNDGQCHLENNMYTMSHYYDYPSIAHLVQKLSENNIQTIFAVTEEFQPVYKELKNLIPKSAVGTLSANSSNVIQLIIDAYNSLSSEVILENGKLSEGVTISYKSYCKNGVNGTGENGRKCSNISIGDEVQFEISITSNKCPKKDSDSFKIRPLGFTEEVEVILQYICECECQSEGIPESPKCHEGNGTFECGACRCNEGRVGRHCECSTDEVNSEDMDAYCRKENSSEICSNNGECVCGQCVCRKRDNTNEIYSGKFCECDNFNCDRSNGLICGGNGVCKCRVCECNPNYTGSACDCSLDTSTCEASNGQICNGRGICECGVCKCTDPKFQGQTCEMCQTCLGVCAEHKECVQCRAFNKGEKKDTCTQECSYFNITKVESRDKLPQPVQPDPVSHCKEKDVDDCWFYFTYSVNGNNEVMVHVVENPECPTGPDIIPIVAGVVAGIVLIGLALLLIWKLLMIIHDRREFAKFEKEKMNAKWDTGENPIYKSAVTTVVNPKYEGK
Integrin beta-1 (Homo sapiens) + Integrin alpha-4 (Homo sapiens), sequence (P13612 whole entry, looked up): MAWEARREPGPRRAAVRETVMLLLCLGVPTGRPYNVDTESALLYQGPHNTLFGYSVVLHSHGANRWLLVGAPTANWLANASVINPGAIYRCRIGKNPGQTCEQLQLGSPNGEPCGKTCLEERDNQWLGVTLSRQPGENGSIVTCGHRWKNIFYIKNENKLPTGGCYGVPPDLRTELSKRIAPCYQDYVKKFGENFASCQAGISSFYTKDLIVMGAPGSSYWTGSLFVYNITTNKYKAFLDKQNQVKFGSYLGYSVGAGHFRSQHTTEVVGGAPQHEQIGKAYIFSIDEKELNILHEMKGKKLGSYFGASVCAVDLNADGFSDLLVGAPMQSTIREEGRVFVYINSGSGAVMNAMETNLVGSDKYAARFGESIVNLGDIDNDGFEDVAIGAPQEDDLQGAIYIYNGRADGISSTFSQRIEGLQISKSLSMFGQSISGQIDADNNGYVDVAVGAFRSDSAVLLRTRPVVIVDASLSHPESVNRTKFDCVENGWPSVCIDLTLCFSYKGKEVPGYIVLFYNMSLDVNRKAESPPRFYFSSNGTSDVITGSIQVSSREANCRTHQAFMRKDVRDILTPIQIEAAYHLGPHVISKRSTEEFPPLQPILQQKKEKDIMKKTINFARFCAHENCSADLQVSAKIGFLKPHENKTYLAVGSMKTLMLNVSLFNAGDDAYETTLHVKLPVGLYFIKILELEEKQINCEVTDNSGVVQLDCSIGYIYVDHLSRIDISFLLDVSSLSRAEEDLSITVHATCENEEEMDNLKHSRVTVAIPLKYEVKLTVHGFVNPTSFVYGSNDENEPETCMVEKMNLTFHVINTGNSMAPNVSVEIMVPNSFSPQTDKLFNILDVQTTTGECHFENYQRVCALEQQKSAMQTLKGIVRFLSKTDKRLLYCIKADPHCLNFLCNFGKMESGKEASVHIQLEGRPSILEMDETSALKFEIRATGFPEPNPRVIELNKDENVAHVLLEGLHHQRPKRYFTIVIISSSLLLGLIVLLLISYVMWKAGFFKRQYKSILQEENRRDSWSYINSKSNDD

Experiment [8] is described as follows: superoxide lowering in aged yeast cells, pilot screen, validation compound set (AID 2706;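 active = superoxide response below 65% of plate, a cut near 3 SD across the whole screen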;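 also: yeast exposed to compound for one week at 30 degrees C before staining; 100% = mean of all compound wells on the same plate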). Conditions: S. cerevisiae aging, superoxide DHE fluorescence; at 10 µM; stronger effect = lower value.
Experiment [9] concerns the target Beta-adrenergic receptor kinase 1 (Homo sapiens) (UniProt P25098). The experiment is described as follows: GRK2 binders displacing RNA aptamer, biochemical, validation, human GRK2, bead flow cytometry (AID 488806;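 active = aptamer binding inhibition above 30%, about 3 SD of noise from non-fluorescent compounds; inactive = inhibition at or below 30%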). Conditions: bead-bound GRK2, FAM-aptamer displacement, at 10 µM, stronger effect = higher value.
Experiment [10] deals with Beta-2 adrenergic receptor (Homo sapiens) (UniProt P07550). The experiment is described as follows: beta2AR agonists driving receptor internalization, pilot screen, cell-based, FAP fluorogen, flow cytometry, validation set (AID 504459;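 active = percent response above 42, roughly 3 SD of non-fluorescent test compounds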;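 also: agonist-driven loss of surface beta2AR via internalization measured by FAP dye flow cytometry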). Conditions: Am2.2-beta2AR cells, FAP surface receptor flow cytometry; at 10 µM; stronger effect = higher value.
Beta-2 adrenergic receptor (Homo sapiens), sequence (P07550 whole entry, looked up): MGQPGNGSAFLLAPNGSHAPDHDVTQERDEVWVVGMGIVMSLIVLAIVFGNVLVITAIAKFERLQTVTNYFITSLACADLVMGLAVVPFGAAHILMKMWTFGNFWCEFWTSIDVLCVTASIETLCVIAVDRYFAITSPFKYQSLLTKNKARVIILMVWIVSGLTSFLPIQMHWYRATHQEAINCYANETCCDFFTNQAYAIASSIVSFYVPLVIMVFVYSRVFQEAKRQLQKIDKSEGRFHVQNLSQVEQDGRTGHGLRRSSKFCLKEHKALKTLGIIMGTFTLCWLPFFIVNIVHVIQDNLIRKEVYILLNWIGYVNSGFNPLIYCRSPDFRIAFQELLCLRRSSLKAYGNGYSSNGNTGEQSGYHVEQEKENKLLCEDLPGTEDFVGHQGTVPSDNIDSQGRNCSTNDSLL
Experiment [11] concerns the target AP-2 complex subunit beta (Homo sapiens) (UniProt P63010). The experiment in a line: inhibitors of arrestin peptide binding to AP2, pilot screen, biochemical, validation set, GST-AP2 beads, flow cytometry (AID 504541;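 active = inhibition above 54%, about 3 SD of non-fluorescent compounds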;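 also: AP2 carries R879A mutation and is captured from E. coli lysate; bead-bound FITC arrestin peptide fluorescence measuring arrestin peptide binding to AP2; 0% = DMSO wells and 100% = excess unlabeled arrestin peptide control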). Conditions: FITC arrestin peptide, at 10 µM, stronger effect = higher value, AP2 beta2 appendage fragment, R879A mutant.
Experiment [12] in a line: yeast V-ATPase proton transport modulators, S. cerevisiae, pHLuorin, HTS validation (AID 504600; in the data active = response above about 15%;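 also: plate controls were DMSO for no effect and reference compound for full effect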). Conditions: S. cerevisiae pHLuorin cytosolic pH, at 10 µM, stronger effect = higher value.
Experiment [13] deals with anti-desmoglein-3 scFv antibody binding to human DSG3. The experiment in a line: inhibitors of anti-DSG3 scFv binding to DSG3, pilot screen, biochemical, validation compound set, bead-based, flow cytometry (AID 588368;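 active = binding below the plate cutoff, the plate median minus 3 SD, with a reading above zero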;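 also: signal is the median channel fluorescence of bead-bound GFP antibody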). Conditions: Protein G beads, DSG3-Fc, scFv-GFP binding, at 10 µM, stronger effect = lower value.
Experiment [14] is described as follows: inhibitors of fungal efflux pumps CDR1, CDR2, MDR1, pilot screen, validation compound set, multiplex, phenotypic (AID 588506;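 active = efflux inhibition above 0.42, the validation set average plus 4 SD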;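 also: Nile Red retained in cells so higher fluorescence means more efflux inhibition; 0 = negative control wells and 1 = enniatin B 25 µM full block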). Conditions: S. cerevisiae pump-expressing triplex, Nile Red efflux flow cytometry; at 10 µM; stronger effect = higher value; the pumps come from Candida albicans.
For experiment [15], the target named is ATP-binding cassette sub-family B member 6 (Homo sapiens) (UniProt Q9NP58). The experiment is described as follows: ABCB6 transporter inhibitors, pilot screen, K562-ABCB6 cells, flow cytometry, validation set (AID 588550;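 active = inhibition above the screen-wide mean plus 3 SD, about 51%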;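 also: 0% = DMSO wells and 100% = benzethonium chloride 70 µM positive control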). Conditions: K562-ABCB6 porphyrin accumulation, 1 h, at 10 µM, stronger effect = higher value.
ATP-binding cassette sub-family B member 6 (Homo sapiens), sequence (Q9NP58 whole entry, looked up): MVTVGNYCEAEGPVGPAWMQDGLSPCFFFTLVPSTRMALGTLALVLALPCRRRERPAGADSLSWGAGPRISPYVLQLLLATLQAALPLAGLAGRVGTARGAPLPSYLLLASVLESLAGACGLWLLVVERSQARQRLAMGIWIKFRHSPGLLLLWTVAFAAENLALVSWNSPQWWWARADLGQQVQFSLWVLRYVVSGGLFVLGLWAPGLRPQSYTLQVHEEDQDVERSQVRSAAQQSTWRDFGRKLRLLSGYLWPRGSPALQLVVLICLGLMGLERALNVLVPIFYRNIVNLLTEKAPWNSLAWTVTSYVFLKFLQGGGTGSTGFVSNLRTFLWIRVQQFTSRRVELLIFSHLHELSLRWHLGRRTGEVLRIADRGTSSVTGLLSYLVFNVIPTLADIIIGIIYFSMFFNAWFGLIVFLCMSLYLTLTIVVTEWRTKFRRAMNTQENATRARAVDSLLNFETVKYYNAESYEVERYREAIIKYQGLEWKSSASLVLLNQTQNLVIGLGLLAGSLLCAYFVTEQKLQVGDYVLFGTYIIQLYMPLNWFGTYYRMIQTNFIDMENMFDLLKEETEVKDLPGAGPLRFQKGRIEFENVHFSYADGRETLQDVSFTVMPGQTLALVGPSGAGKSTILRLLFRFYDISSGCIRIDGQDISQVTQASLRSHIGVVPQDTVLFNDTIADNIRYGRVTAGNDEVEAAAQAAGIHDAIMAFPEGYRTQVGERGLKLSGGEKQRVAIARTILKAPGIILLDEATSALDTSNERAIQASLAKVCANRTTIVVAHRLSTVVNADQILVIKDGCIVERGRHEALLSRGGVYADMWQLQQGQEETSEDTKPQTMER
A short description of experiment [16]: promoters of myeloid differentiation in arrested cells, primary screen, cell-based, GFP/MAC1 double positive, flow cytometry, validation set (AID 588685;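 active = differentiation response of at least 50%, scaled between solvent and reference control, from cells with both markers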;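 also: compound exposure lasts four days before antibody staining and flow analysis; 0% = DMSO wells and 100% = 5 µM fulvestrant positive control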). Conditions: ER-HoxA9 marrow cells, stronger effect = higher value, normalized: vehicle 0, fulvestrant 100.

For orientation: inhibition means the relative decrease from the control value, in per cent.

Beta-adrenergic receptor kinase 1 (Homo sapiens), sequence (P25098 whole entry, looked up): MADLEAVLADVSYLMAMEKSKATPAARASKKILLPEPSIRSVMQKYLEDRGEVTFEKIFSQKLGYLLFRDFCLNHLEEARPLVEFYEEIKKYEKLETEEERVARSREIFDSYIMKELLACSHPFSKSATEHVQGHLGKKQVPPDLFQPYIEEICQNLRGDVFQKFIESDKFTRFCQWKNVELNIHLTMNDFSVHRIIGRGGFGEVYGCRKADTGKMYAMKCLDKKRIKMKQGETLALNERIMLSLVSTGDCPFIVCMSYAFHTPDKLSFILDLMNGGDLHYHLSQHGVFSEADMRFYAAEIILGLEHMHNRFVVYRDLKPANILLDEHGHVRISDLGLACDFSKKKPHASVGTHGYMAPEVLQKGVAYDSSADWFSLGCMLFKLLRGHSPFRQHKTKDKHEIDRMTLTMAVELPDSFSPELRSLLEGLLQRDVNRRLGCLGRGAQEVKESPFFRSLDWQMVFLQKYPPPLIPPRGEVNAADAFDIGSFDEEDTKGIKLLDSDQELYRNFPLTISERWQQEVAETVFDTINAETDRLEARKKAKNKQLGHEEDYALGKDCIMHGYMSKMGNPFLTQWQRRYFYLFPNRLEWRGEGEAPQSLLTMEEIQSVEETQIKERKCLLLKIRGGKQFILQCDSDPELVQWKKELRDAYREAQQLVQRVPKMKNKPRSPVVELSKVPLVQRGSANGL
AP-2 complex subunit beta (Homo sapiens), sequence (P63010 whole entry, looked up, the tested form may be a part, one chain of several): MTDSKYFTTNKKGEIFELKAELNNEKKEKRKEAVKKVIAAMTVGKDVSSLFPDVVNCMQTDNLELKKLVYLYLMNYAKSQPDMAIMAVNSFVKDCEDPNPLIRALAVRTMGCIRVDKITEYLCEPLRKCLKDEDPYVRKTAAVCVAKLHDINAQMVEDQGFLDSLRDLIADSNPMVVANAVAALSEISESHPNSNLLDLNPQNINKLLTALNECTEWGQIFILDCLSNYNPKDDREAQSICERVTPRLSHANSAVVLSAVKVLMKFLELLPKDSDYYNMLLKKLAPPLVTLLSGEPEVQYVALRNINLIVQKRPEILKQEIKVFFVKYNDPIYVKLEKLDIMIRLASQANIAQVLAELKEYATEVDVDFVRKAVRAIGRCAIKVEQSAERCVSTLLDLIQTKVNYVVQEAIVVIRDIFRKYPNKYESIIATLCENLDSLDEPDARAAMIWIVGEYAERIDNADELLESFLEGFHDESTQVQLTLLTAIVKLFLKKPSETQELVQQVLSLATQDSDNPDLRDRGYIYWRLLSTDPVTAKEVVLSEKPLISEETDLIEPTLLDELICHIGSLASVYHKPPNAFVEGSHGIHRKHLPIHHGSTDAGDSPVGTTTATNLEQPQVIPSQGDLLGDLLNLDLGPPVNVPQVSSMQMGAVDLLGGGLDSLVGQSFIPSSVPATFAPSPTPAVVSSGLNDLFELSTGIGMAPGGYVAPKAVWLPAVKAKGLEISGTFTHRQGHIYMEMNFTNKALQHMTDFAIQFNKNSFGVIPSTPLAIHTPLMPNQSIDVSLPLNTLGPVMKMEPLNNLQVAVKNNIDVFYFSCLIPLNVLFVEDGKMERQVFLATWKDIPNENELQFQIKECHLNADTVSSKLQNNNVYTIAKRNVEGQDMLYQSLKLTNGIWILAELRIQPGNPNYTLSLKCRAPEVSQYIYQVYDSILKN

On to `CC(C)[C@H](NC(=O)[C@@H]1CSCN1C(=O)OC(C)(C)C)C(=O)NCC1CCC(C(=O)O)CC1` (stereo not given in full), for which, in experiment [1], the percent of DMSO control GFP was 99.7% (inactive). Further, the GFP response vs DMSO in experiment [2] is 97.4% (inactive); in experiment [4] it was 84.6% (inactive). The percent response of DMSO control in experiment [3] was 104% (inactive). In experiment [5], the GFP response, % of DMSO was 96.3% (inactive). In addition, in [6], the double positive events came out at 64.5%. Besides, in experiment [6], the vesicle binding response is 283% (inactive). Besides, the inhibition in [7] was -4.52% (inactive); in experiment [11], -2.51% (inactive); in experiment [15] it was 109% (active). Also, the superoxide response (% of plate) in experiment [8] is 82.1% (inactive). Besides, the aptamer binding inhibition in [9] was 4% (inactive). Moreover, the response is -5.23% (inactive) in experiment [10] and 3.84% (inactive) in experiment [12]. Besides, the binding (% of control) in [13] is 98.9% (inactive). The efflux inhibition (fraction of control) in experiment [14] was 0.01 (inactive). Further, the differentiation response in [16] was 0.8% (inactive).

`C[C@]12CC[C@@H]3c4ccc(O)cc4CC[C@H]3[C@@H]1CC[C@@H]2O`: in experiment [1], the percent of DMSO control GFP is 98.8% (inactive). Further, the values for the GFP response vs DMSO in experiment [2] and in [4] were 105% (inactive) and 132% (inactive), respectively. Moreover, the percent response of DMSO control in [3] is 98.2% (inactive). In experiment [5], the GFP response, % of DMSO was 98.6% (inactive). In experiment [6], this compound registered a double positive events of 63%. Besides, in experiment [6], the vesicle binding response was 186% (inactive). Also, the inhibition in experiment [7] is 5.41% (inactive); in experiment [11], 21.6% (inactive); in experiment [15] it was 4% (inactive). For the same compound, the superoxide response (% of plate) in experiment [8] is 97.8% (inactive). In addition, the aptamer binding inhibition in [9] was 1% (inactive). The results for the response in experiment [10] and in [12] were -1.92% (inactive) and 2.25% (inactive), respectively. The binding (% of control) in [13] is 103% (inactive). In addition, the efflux inhibition (fraction of control) in experiment [14] was 0.68 (active). The differentiation response in experiment [16] was 9.54% (inactive).

With `CCNC(=O)C12CCC(C)(C(=O)O1)C2(C)C` (stereo not given), in experiment [1], the percent of DMSO control GFP was 105% (inactive). The results for the GFP response vs DMSO in experiment [2] and in experiment [4] were 102% (inactive) and 95.8% (inactive), respectively. Further, the percent response of DMSO control in experiment [3] was 102% (inactive). Further, in experiment [5], the GFP response, % of DMSO was 101% (inactive). In experiment [6], the double positive events was 60.6%. Moreover, the vesicle binding response in experiment [6] is 120% (inactive). The inhibition was 8.28% (inactive) in experiment [7], 6.39% (inactive) in experiment [11] and 7% (inactive) in experiment [15]. Also, in experiment [8], the superoxide response (% of plate) was 105% (inactive). The aptamer binding inhibition in [9] was 2% (inactive). Further, the values for the response in [10] and in [12] were 6.09% (inactive) and 2.81% (inactive), respectively. Besides, the binding (% of control) in [13] is 95.7% (inactive). The efflux inhibition (fraction of control) in [14] was -0.54 (inactive). Further, in experiment [16], the differentiation response was 1.17% (inactive).

For the compound `COc1ccc(/C=C2\CC/C(=C\c3ccc(OC)c(OC)c3)C2=O)cc1OC`, the percent of DMSO control GFP in experiment [1] is 99.8% (inactive). Moreover, the values for the GFP response vs DMSO in [2] and in [4] were 103% (inactive) and 97.2% (inactive), respectively. For the same compound, in experiment [3], the percent response of DMSO control is 97.1% (inactive). The GFP response, % of DMSO in [5] was 96.6% (inactive). Also, the double positive events in experiment [6] worked out at 59.8%. Also, the vesicle binding response in [6] was 254% (inactive). Further, the inhibition in [7] is -18.9% (inactive); in [11], 0.71% (inactive); in [15] it was 2% (inactive). The superoxide response (% of plate) in experiment [8] was 99% (inactive). Besides, the aptamer binding inhibition in experiment [9] was 3% (inactive). Besides, the response in experiment [10] was 17.4% (inactive); in experiment [12] it was -0.5% (inactive). Besides, the binding (% of control) in experiment [13] was 98.8% (inactive). In addition, in [14], the efflux inhibition (fraction of control) is 0.1 (inactive). In experiment [16], the differentiation response is -5.68% (inactive).

For the compound `CCC[C@@H]1C[C@@H](C(=O)N[C@H]([C@@H](C)O)[C@H]2O[C@H](SC)[C@H](O)[C@@H](O)C2O)N(C)C1` (stereo not given in full), the percent of DMSO control GFP in [1] was 92.8% (inactive). Moreover, the GFP response vs DMSO was 120% (inactive) in experiment [2] and 80.9% (inactive) in experiment [4]. The percent response of DMSO control in [3] is 97.9% (inactive). The GFP response, % of DMSO in [5] is 90.1% (inactive). In experiment [6], this compound yielded a double positive events of 66.2%. In addition, the vesicle binding response in experiment [6] is 177% (inactive). For the same compound, the results for the inhibition in [7], in experiment [11] and in experiment [15] were 3.55% (inactive), -1.72% (inactive) and 10% (inactive), respectively. For the same compound, the superoxide response (% of plate) in experiment [8] was 99.1% (inactive). The aptamer binding inhibition in [9] was 5% (inactive). The response is -3.92% (inactive) in [10] and 3.43% (inactive) in experiment [12]. For the same compound, the binding (% of control) in experiment [13] was 106% (inactive). Besides, in experiment [14], the efflux inhibition (fraction of control) is -0.17 (inactive). The differentiation response in [16] is -4.09% (inactive).
